Screen size: about 16,000 compounds; about 5,100 (32%) were called active. About 25% were inconclusive and are not listed. The list shows a part of the results. Values without a mark were called inactive. The call rests on the fitted dose curve; in most records, active means well fitted curve in the direction sought with a large enough effect; inconclusive means small, poorly fitted or top-dose-only effect, or effect the other way; inactive means no such curve, though single readings can be large or run the other way.

The source of these data is PubChem BioAssay AID1851 (National Center for Advancing Translational Sciences (NCATS), 2009).
On the % scale 0 is the no-effect control and ±100 the full control effect.

The target in this assay is Cytochrome P450 3A4 (Homo sapiens) (UniProt P08684). As to the kind of experiment: Cytochrome panel assay with activity outcomes. To be noted: recombinant CYP, pro-luciferin dealkylation, luminescence, p450-cyp3a4; series mostly up to 57.1 µM.
Cytochrome P450 3A4 (Homo sapiens), sequence (P08684 whole entry, looked up): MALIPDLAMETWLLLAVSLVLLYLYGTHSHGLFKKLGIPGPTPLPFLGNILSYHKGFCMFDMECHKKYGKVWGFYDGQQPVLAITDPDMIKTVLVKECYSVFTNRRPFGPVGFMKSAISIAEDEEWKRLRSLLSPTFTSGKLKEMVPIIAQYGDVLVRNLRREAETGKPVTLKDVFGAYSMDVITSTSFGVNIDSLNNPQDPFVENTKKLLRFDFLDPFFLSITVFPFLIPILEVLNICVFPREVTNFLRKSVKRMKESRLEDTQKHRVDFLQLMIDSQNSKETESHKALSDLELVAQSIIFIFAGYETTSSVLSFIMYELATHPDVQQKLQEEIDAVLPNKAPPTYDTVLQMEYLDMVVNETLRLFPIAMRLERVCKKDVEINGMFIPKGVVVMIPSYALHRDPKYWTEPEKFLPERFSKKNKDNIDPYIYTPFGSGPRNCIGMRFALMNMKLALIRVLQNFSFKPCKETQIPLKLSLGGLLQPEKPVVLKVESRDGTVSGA
With `O=C(O)C1CCCN1C(=O)OCc1ccccc1` (configuration not stated), the AC50 result was “inactive”.

For the compound `C/C(CC(=O)Nc1ccccn1)=N\NC(=O)C(=O)Nc1cccc(Cl)c1C`, the activity, negative = inhibition was 16.1% [at 2.29 µM].

On to `Nc1nc(SCc2ccccc2[N+](=O)[O-])c2[nH]cnc2n1`, for which the AC50 was 3.16 µM (active).

Consider `O=[N+]([O-])c1cccc(-c2nc(-c3cccs3)c(-c3cccs3)[nH]2)c1`, for which the AC50 is 12.6 µM (active).

Take `C[C@@H](C(=O)NCc1ccc(S(C)(=O)=O)cc1)[C@H]1C[C@]1(C)[C@H](NC(=O)OCc1ccccc1)c1ccccc1`: the AC50 is 3.16 µM (active).

In the case of `CCC/C=C(\CCC)C(NS(=O)(=O)c1ccc(C(F)(F)F)cc1)c1ccccc1` (configuration not stated), the AC50 was 10 µM (active).

`C=CCc1ccccc1OC[C@H](O)CNC(C)C`: the AC50 result was “inactive”.

Regarding `Cc1ccc(/C=N\NC(=O)c2cc(OCC(F)(F)F)ccc2OCC(F)(F)F)cc1`, the AC50 result was “inactive”.

For the compound `O=[N+]([O-])c1ccc(CSCc2ccc(Cl)cc2)cc1`, the activity, negative = inhibition is -19.8% [at 11.4 µM].

As to `CCCc1nnc(NC(=O)CN2C(=O)C3C4C=CC(C4)C3C2=O)s1` (configuration not stated), the AC50 is 12.6 µM (active).

Regarding `COCC(=O)N1CCC2(CC1)CN(C(=O)Nc1cccc(F)c1)C2`, the AC50 entry is “inactive”.

Turning to `O=c1c(-c2nnc(SCc3ccc(Cl)cc3Cl)o2)cccn1Cc1ccccc1`, the AC50 was 22.4 µM (active).

As to `Cc1ccc(OCCCn2c(=O)sc3ccccc32)cc1`, the AC50 is 17.8 µM (active).

Take `CCNc1ncc2nc(-c3ccc(Cl)cc3)c(=O)n(C)c2n1`: the AC50 result was “inactive”.

As for `NC(=O)CNC(=O)[C@@H]1CC2(CC(c3cccc([N+](=O)[O-])c3)=NO2)CN1C(=O)c1ccccc1` (some centres not stated), the activity, negative = inhibition is 8.44% [at 2.29 µM].

In the case of `CCCOc1cccc(-c2cc(-c3n[nH]c(=S)n3CC)c3ccccc3n2)c1`, the AC50 is 10 µM (active).

On to `O=S(=O)(c1ccc(Cl)cc1)c1cnc(-c2cccnc2)nc1-c1ccccc1`, for which the AC50 was 8.91 µM (active).

As for `COc1ccc(Cc2nnc(NC(=O)c3cccc([N+](=O)[O-])c3C)s2)cc1`, the AC50 was 10 µM (active).

For the compound `N=C1/C(=C\c2ccc(SCc3ccco3)o2)C(=O)N=C2SC=NN12`, the AC50 is 3.98 µM (active).

As to `O=C(O)C[C@H](Cc1ccccc1Cl)C(=O)O`, the activity, negative = inhibition was -7.24% [at 11.4 µM].

For `CCOC(=O)c1c(C)[nH]c(C(=O)OCC(=O)NC2CCS(=O)(=O)C2)c1C` (configuration not stated), the AC50 entry is “inactive”.

In the case of `O=C(CSc1ccc(Cl)cc1)Nc1cccc(NC(=O)c2ccco2)c1`, the activity, negative = inhibition is -17.5% [at 11.4 µM].

As for `Cc1cc(C(=O)NNC(=S)NC(C)c2ccccc2)c2ccccc2n1` (configuration not stated), the AC50 is 14.1 µM (active).

As to `BrC(c1cccc2ccccc12)c1cccc2ccccc12`, the activity, negative = inhibition is -10.7% [at 11.4 µM].

As to `COc1ccc(CN(CCN(C)C)c2ccccn2)cc1`, the AC50 entry is “inactive”.

For the compound `CC(c1ccccc1C(O)c1ccccc1)N(C)C` (configuration not stated), the AC50 entry is “inactive”.

With `COc1cc(C2C(C#N)=C(N)N(Nc3ccccc3)C3=C2C(=O)CC(C)(C)C3)ccc1OCc1ccccc1` (configuration not stated), the AC50 was 2.82 µM (active).

Take `O=Nc1c(O)n(Cc2ccc(Cl)c(Cl)c2)c2ccccc12`: the AC50 is 14.1 µM (active).

As for `O=C(CCN1C(=O)C2C3C=CC(C3)C2C1=O)NCCN1CCCc2ccccc21` (configuration not stated), the AC50 is 3.98 µM (active).

Regarding `CCOC(=O)c1sc2c(c1C)c(=O)c(C(=O)OCC)cn2CC`, the AC50 entry was “inactive”.

For `O=C(NCc1ccccc1)C(c1ccc(F)cc1)N(Cc1ccco1)C(=O)c1ccccn1` (configuration not stated), the AC50 was 2.24 µM (active).

In the case of `Cc1ccc(Nc2nc(-c3c(C)nc4ncccn34)cs2)cc1`, the AC50 is 25.1 µM (active).

As to `c1ccc(C(c2ccccc2)N2CCC3(CCNCC3)CC2)cc1`, the AC50 result was “inactive”.

Consider `C[C@@H]1CCC[C@H](C)N1NC(=O)c1ccc(Cl)c(S(N)(=O)=O)c1`, for which the activity, negative = inhibition was -15.3% [at 25.6 µM].

Take `O=C(NCc1ccc2c(c1)OCO2)C1CC(=O)N(C2CCCC2)C1` (configuration not stated): the AC50 was 4.47 µM (active).

For the compound `Cc1ccc(-c2nc3ncccn3c2NC(=O)C2CC2)cc1`, the AC50 entry was “inactive”.

Turning to `CCOc1ccc(-n2c(=O)[nH]cc(C(=O)N3CCCc4ccccc43)c2=O)cc1`, the AC50 result is “inactive”.

Consider `COc1ccc2c(c1)C(c1ccc([N+](=O)[O-])cc1)=NNC(c1ccco1)=N2`, for which the AC50 was 14.1 µM (active).

As to `CCOC(=O)C1CCN(C(=O)C2CCN(S(=O)(=O)N3CCCC3)CC2)CC1`, the AC50 result was “inactive”.

Turning to `Cc1cc([N+](=O)[O-])c(C)c(Br)c1C`, the activity, negative = inhibition is -7.05% [at 11.4 µM].

Take `CNC(C)c1cc(OC)ccc1OC` (configuration not stated): the AC50 entry was “inactive”.

With `Cc1ccc2[nH]c(=O)c(NC(N)=S)nc2c1`, the AC50 result is “inactive”.

As for `O=C(O)c1ccccc1/C=N\N=C1c2ccccc2-c2ccccc21`, the activity, negative = inhibition was -13.2% [at 11.4 µM].

As for `Cc1cccc(CNc2ncncc2-c2ccc3c(c2)OCO3)c1`, the AC50 was 0.251 µM (active).

For `COc1ccc(NC(=O)N2CC[C@@]3(CCCN(C(=O)c4ccc(OC)cc4)C3)C2)cc1`, the AC50 was 15.8 µM (active).

Consider `CN(C)CC/C=C1\c2ccccc2COc2ccccc21`, for which the AC50 result was “inactive”.

Turning to `CCNC(=S)NNC(=O)c1cccc(Br)c1`, the AC50 result was “inactive”.

`COc1ccc(CC(=O)NC(=S)Nc2ccc(S(=O)(=O)NC(C)(C)C)cc2)cc1`: the AC50 is 6.31 µM (active).

Take `COCCNC(=O)CCn1nc(-c2ccc(Cl)cc2)ccc1=O`: the AC50 entry is “inactive”.

Turning to `CCC(=O)Nc1ccc(C(=O)CSc2nnc(-c3ccc(O)cc3)n2CC2CCCO2)cc1OC` (configuration not stated), the AC50 was 14.1 µM (active).

For `COc1ccc2[nH]c(=O)c(NC(N)=S)nc2c1`, the AC50 result was “inactive”.

For the compound `N=C(N)SCCN`, the AC50 result is “inactive”.

As for `O=C(CSc1nc2ccccc2o1)Nc1nc2ccccc2s1`, the activity, negative = inhibition was -7.57% [at 2.29 µM].

Take `Cc1ccc(C(=O)NNC(=O)CSc2nnc(-c3ccncc3)n2-c2ccc(C)cc2)cc1`: the AC50 was 3.16 µM (active).

Take `O=C(c1cccc(F)c1)N1CCC[C@@]2(CCN(c3ccncc3)C2)C1`: the AC50 is 0.316 µM (active).

Consider `CCc1ccccc1NC(=O)c1ccc(-n2c(C)ccc2C)cc1`, for which the AC50 is 17.8 µM (active).

Consider `COc1ccc(Oc2ncc3nc(C)c(=O)n(-c4ccccc4)c3n2)cc1`, for which the AC50 was 5.01 µM (active).

As for `Cc1cnc(CNc2ncncc2-c2ccc(C(=O)N(C)C)cc2)cn1`, the AC50 was 12.6 µM (active).

In the case of `Cc1ccc(C)c(NC(=O)C2(C)CC3c4ccccc4C2c2ccccc23)c1` (configuration not stated), the AC50 is 2.24 µM (active).

As to `CCc1ccc(C(=O)COC(=O)C(Cc2ccccc2)NC(=O)C2CCC(C)CC2)cc1` (configuration not stated), the AC50 was 3.55 µM (active).

For `COc1ccccc1CN1CC2(CCN(S(C)(=O)=O)CC2)C1`, the AC50 result was “inactive”.

Turning to `Cc1cc(CNC(=O)[C@H]2C[C@@H]2[C@H](NP(=O)(c2ccccc2)c2ccccc2)c2ccccc2)nn1C`, the AC50 is 2.51 µM (active).

Broadly, the AC50 is the midpoint of the concentration-response curve, whichever way the signal moves.
